# Where “and” joins values, the source holds several entries; their conditions need not be identical. Identical values can stand only once. Inconclusive results are not listed. Where a call stands in place of a potency, no number is given. Where a structure was tested more than once in an assay, its records may differ in their call. Calls of active or inactive are those of the source. Unless noted, the call rests on the fitted dose curve; in most records, active means well fitted curve in the direction sought with a large enough effect in the repeat runs; inconclusive means weak or mixed curves; inactive means no such curve, though single readings can be large; an effect the other way counts as inactive or inconclusive.
# Columns and labels:
# [1] = Human pregnane X receptor (PXR) small molecule agonists, qHTS cell viability counter screen (AID 1346977); further: nearly all actives have a fitted effect of over 50% in size; further: potency means the concentration at half of the fitted maximal effect
# Procedure, shortened: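 Cytotoxicity counter screen run in the same wells as the PXR luciferase assay, using PXR-Luc HepG2 cells in charcoal-stripped serum medium. Viability: CellTiter-Fluor fluorescence after 24hr compound treatment.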
# [2] = Caspase-3/7 induction in HepG2 cells by small molecules, qHTS assay (AID 1346978); further: nearly all actives have a fitted effect of over 15% in size
# Procedure, shortened: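 Wild-type HepG2 cells, 2,000/well, settled 5 hr at 37 C and 5% CO2, then compound-treated for 17 hr; caspase-3/7 activity read by luminescent Caspase-Glo 3/7 after 30 min at room temperature.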
# [3] = Caspase-3/7 induction in CHO-K1 cells by small molecules, qHTS assay (AID 1346980); further: nearly all actives have a fitted effect of over 15% in size
# Procedure, shortened: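 Wild-type CHO-K1 cells exposed to compounds for 17hr at 37 C, 5% CO2. Caspase-3/7 activity then measured by Caspase-Glo 3/7 luminescence after 30min at room temperature.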
# [4] = Caspase-3/7 induction in HepG2 cells by small molecules, qHTS cell viability counter screen (AID 1346981); further: nearly all actives have a fitted effect of over 30% in size; further: potency means the concentration at half of the fitted maximal effect
# Procedure, shortened: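 Wild-type HepG2 cells, 2,000/well, settled 5 hr at 37 C, 5% CO2 before compound addition. Viability read by CellTiter-Fluor fluorescence, reagent added after 16 hr compound exposure, then 1 hr at 37C, in the same wells as the caspase read.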
# [5] = biological target: Nuclear receptor subfamily 1 group I member 2 (Homo sapiens) (UniProt O75469); experiment: Human pregnane X receptor (PXR) small molecule agonists, qHTS assay (AID 1346982); further: nearly all actives have a fitted effect of over 35% in size; further: potency means the concentration at half of the fitted maximal effect
# Procedure, shortened: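 PXR-Luc HepG2 reporter cells (CYP3A4-driven luciferase) in 5% charcoal-stripped FBS medium, plated 5 h before compound addition, then treated 24 h at 37C. Luciferase read by ONE-Glo luminescence after 30 min at room temperature.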
# [6] = biological target: Acetylcholinesterase (Homo sapiens) (UniProt P22303); experiment: Acetylcholinesterase (AChE) small molecule antagonists: enzyme-based qHTS assay (AID 1347397; calls by dose curve; further: nearly all actives have a fitted effect of over 55% in size); conditions: Potency: AChE enzyme activity inhibition
# Procedure, shortened: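 Enzyme inhibition was scored from DTNB-detected thiocholine formed by recombinant human AChE acting on acetylthiocholine. The 30 min compound preincubation and 10 min substrate reaction were both run at room temperature, with DMSO as vehicle control.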
# [7] = biological target: Acetylcholinesterase (Homo sapiens) (UniProt P22303); experiment: Acetylcholinesterase (AChE) small molecule antagonists: fluorescence cell-based qHTS assay (AID 1347398; calls by dose curve; further: nearly all actives have a fitted effect of over 50% in size); conditions: Potency: AChE activity
# Procedure, shortened: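 Endogenous acetylcholinesterase of SH-SY5Y neuroblastoma cells is measured in situ. After overnight attachment and 30 min compound exposure, cells receive acetylthiocholine and Thiolite Green; fluorescence is read after 40 min at room temperature.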
# [8] = biological target: Cytochrome P450 2C19 (Homo sapiens) (UniProt P33261); experiment: Cytochrome P450 Family 2 Subfamily C Member 19 (CYP2C19) small molecule antagonists: luciferase reporter qHTS assay (AID 1671197); further: nearly all actives have a fitted effect of over 65% in size; further: potency means the concentration at half of the fitted maximal effect
# Procedure, shortened: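 Compounds were tested on CYP2C19 activity via proluciferin conversion to luciferin. The 37C, 1 h reaction followed NADPH addition; detection reagent stopped it.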
# [9] = biological target: Voltage-gated inwardly rectifying potassium channel KCNH2 (Homo sapiens) (UniProt Q12809); experiment: Human Ether-a-go-go-Related Gene (hERG) channel small molecule antagonists: fluorescence cell-based qHTS assay (AID 1671200); further: nearly all actives have a fitted effect of over 50% in size; further: potency means the concentration at half of the fitted maximal effect
# Procedure, shortened: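 Fluorescence at 540 nm emission (480 nm excitation) was recorded kinetically for 2 min at 1-second intervals once the thallium-containing stimulus reached cells previously loaded with FluxOR II dye.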
# [10] = biological target: Cytochrome P450 3A4 (Homo sapiens) (UniProt P08684); experiment: Cytochrome P450 Family 3 Subfamily A Member 4 (CYP3A4) small molecule antagonists: luciferase reporter qHTS assay (AID 1671201); further: nearly all actives have a fitted effect of over 50% in size; further: potency means the concentration at half of the fitted maximal effect
# Procedure, shortened: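 qHTS, 1536-well. CYP3A4 + proluciferin substrate, cpd 10 min RT → NADPH regen 1 h RT → detection reagent 20 min → luminescence (RLU). Ketoconazole positive control.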
# [11] = Caspase-3/7 induction in CHO-K1 cells by small molecules, qHTS cell viability counter screen (AID 1346979); further: nearly all actives have a fitted effect of over 35% in size; further: potency means the concentration at half of the fitted maximal effect
# Procedure, shortened: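 Cytotoxicity counter screen run in parallel with the caspase-3/7 assay: CHO-K1 cells, 16hr compound treatment at 37C, then CellTiter-Fluor for 1hr before fluorescence reading.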
# [12] = biological target: Cytochrome P450 2D6 (Homo sapiens) (UniProt P10635); experiment: Cytochrome P450 Family 2 Subfamily D Member 6 (CYP2D6) small molecule antagonists: luciferase reporter qHTS assay (AID 1671196); further: nearly all actives have a fitted effect of over 50% in size; further: potency means the concentration at half of the fitted maximal effect
# Procedure, shortened: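 Cell-free P450-Glo system: CYP2D6 with proluciferin substrate was pre-incubated with compound for 10 min, then reacted with NADPH regeneration for 1 h at room temperature. Luciferin product was detected after 20 min, and data were reported as relative luminescence units.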
# [13] = biological target: Cytochrome P450 2C9 (Homo sapiens) (UniProt P11712); experiment: Cytochrome P450 Family 2 Subfamily C Member 9 (CYP2C9) small molecule antagonists: luciferase reporter qHTS assay (AID 1671198); further: nearly all actives have a fitted effect of over 50% in size; further: potency means the concentration at half of the fitted maximal effect
# Procedure, shortened: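 P450-Glo proluciferin substrate with CYP2C9 enzyme; 10 min RT preincubation, then NADPH regeneration 1 h at 37C; luciferin detection reagent 20 min RT, luminescence in relative luminescence units.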
# [14] = biological target: Cytochrome P450 1A2 (Homo sapiens) (UniProt P05177); experiment: Cytochrome P450 Family 1 Subfamily A Member 2 (CYP1A2) small molecule antagonists: luciferase reporter qHTS assay (AID 1671199); further: nearly all actives have a fitted effect of over 50% in size; further: potency means the concentration at half of the fitted maximal effect
# Procedure, shortened: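 P450-Glo CYP1A2 enzyme–proluciferin substrate mix with compound 10 min at room temperature, then NADPH regeneration 1 h at room temperature. Luciferin detection reagent added, luminescence read after 20 min; furafylline positive control.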
# [15] = biological target: Acetylcholinesterase (Homo sapiens) (UniProt P22303); experiment: Acetylcholinesterase (AChE) small molecule antagonists: colormetric cell-based qHTS assay (AID 1347395; calls by dose curve; further: nearly all actives have a fitted effect of over 30% in size; further: potency means the concentration at half of the fitted maximal effect)
# Procedure, shortened: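 Cells (SH-SY5Y, 2,000 per well) are seeded and left overnight at 37 C. Compound is added for 30 min, then DTNB and acetylthiocholine for a further 90 min at 37 C before absorbance-based thiocholine detection.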
# [16] = biological target: Acetylcholinesterase (Homo sapiens) (UniProt P22303); experiment: Acetylcholinesterase (AChE) small molecule antagonists: enzyme-based qHTS assay with human liver microsomes (AID 1347399; calls by dose curve; further: nearly all actives have a fitted effect of over 60% in size); conditions: Potency: qHTS inhibition
# Procedure, shortened: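 Recombinant human AChE (50 mU/mL in the enzyme mix) and human liver microsomes (0.25 mg/mL final) were preincubated with compound and NADPH (0.25 mg/mL final) for 30 min at 37 C. Acetylthiocholine/DTNB was then added; thiocholine was read colorimetrically after 10 min at room temperature.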
# [17] = biological target: Nuclear receptor subfamily 1 group I member 2 (Rattus norvegicus) (UniProt Q9R1A7); experiment: Rat pregnane X receptor (rPXR) activation by small molecules, qHTS assay (AID 1346983); conditions: rPXR luciferase reporter cells, One-Glo luminescence, 24 h; max activation: stronger effect = higher value; further: nearly all actives have a fitted effect of over 20% in size
# Procedure, shortened: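 Cell-based rPXR activation assay: rPXR cells, 2,000 per well, rested 5hr at 37 C, then exposed to compounds in DMSO for 24 hr at 37 C. Luciferase activity read by One-Glo luminescence after 30 min at room temperature.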
# [18] = biological target: Nuclear receptor subfamily 1 group I member 2 (Homo sapiens) (UniProt O75469); experiment: CYP3A4 induction through human pregnane X receptor (PXR) by small molecules, qHTS assay (AID 1346984); further: potency means the concentration at half of the fitted maximal effect; nearly all actives have a fitted effect of over 40% in size
# Procedure, shortened: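 DPX-2 HepG2 cells carrying a PXR response element and CYP3A4-promoter luciferase construct, treated with compounds 24 hr at 37C. Then P450-Glo CYP3A4 Luciferin-IPA substrate (3uM final) for 3 hr at 37C, One-Glo added, luminescence read.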
# [19] = biological target: Nuclear receptor subfamily 1 group I member 2 (Homo sapiens) (UniProt O75469); experiment: Human pregnane X receptor (PXR) activation by small molecules, qHTS assay (AID 1346985); further: nearly all actives have a fitted effect of over 40% in size
# Procedure, shortened: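 DPX-2 cells (HepG2 co-transfected with a PXR response element and a CYP3A4-promoter luciferase construct) were seeded at 2,000 per well, rested 5 hr at 37C, then exposed to DMSO-dissolved compounds for 24 hr. Activation was read as luciferase luminescence.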
# Chain of Cytochrome P450 2C19 (Homo sapiens) (P33261 whole entry, looked up): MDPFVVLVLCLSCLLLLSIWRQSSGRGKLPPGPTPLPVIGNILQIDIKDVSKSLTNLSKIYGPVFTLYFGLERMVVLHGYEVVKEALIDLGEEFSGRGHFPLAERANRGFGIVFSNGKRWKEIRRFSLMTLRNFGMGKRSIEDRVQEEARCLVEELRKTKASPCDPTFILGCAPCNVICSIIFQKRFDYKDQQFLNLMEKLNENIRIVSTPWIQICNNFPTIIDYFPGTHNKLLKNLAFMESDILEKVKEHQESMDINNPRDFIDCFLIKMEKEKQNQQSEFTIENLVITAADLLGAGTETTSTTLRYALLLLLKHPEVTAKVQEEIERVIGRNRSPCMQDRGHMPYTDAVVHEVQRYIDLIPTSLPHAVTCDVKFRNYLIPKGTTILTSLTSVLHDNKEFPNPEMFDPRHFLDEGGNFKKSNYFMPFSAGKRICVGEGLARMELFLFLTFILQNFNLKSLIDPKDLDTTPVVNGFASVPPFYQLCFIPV
# Chain of Cytochrome P450 1A2 (Homo sapiens) (P05177 whole entry, looked up): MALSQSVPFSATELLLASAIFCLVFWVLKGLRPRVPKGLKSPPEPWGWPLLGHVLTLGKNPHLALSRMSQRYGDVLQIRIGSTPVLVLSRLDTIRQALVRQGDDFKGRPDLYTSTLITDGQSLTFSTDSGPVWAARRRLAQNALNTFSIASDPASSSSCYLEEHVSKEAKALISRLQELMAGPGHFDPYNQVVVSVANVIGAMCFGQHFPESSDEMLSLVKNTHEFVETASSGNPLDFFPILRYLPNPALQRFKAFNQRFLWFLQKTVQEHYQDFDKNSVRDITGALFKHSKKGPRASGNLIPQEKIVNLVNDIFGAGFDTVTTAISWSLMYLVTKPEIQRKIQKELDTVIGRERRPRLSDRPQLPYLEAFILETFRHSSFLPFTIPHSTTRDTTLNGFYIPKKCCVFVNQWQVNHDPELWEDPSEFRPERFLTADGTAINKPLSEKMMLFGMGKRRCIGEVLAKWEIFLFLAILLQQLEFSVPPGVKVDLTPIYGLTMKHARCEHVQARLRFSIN
# Chain of Cytochrome P450 3A4 (Homo sapiens) (P08684 whole entry, looked up): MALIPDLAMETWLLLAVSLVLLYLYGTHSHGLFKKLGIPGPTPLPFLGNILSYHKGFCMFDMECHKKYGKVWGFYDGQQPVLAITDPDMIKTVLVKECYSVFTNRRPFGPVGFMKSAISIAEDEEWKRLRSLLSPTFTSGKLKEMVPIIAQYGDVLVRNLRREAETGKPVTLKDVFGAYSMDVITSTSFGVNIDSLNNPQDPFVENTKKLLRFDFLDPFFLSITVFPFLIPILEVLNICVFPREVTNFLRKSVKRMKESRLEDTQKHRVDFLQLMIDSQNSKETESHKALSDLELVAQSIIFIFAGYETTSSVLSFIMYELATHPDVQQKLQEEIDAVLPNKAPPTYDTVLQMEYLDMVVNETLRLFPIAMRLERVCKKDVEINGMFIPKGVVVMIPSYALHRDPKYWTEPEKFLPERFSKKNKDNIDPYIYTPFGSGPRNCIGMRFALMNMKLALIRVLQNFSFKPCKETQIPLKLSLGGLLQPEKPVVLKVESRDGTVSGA
# Chain of Cytochrome P450 2D6 (Homo sapiens) (P10635 whole entry, looked up): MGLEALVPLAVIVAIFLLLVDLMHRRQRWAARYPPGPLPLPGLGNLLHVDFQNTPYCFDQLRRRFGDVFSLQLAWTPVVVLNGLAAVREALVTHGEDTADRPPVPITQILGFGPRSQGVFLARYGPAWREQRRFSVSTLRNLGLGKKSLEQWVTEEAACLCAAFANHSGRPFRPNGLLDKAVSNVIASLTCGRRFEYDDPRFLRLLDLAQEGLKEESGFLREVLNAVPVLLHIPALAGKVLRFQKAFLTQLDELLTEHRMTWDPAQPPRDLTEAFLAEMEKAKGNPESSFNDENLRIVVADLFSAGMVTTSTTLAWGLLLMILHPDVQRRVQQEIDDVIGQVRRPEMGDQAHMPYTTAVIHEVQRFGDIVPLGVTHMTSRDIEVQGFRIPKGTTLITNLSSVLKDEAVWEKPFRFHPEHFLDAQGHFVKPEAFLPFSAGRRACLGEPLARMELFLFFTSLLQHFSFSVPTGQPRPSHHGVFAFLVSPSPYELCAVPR
# Chain of Acetylcholinesterase (Homo sapiens) (P22303 whole entry, looked up): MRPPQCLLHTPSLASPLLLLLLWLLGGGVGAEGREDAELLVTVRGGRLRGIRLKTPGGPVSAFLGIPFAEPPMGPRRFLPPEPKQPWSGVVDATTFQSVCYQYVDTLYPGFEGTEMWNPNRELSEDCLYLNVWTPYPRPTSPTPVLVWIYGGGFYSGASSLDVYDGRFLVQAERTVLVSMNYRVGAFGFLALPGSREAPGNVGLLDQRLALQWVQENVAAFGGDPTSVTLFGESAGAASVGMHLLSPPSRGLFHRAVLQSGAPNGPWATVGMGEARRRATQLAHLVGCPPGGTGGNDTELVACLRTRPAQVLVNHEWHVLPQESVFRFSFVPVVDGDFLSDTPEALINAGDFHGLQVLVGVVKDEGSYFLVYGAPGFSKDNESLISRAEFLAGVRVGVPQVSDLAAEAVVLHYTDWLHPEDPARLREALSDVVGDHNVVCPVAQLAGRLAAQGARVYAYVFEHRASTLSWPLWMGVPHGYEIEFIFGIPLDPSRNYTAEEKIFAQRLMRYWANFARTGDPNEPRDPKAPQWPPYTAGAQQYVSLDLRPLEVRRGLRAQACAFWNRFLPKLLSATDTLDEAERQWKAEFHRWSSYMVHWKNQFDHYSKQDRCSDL
# Chain of Voltage-gated inwardly rectifying potassium channel KCNH2 (Homo sapiens) (Q12809 whole entry, looked up): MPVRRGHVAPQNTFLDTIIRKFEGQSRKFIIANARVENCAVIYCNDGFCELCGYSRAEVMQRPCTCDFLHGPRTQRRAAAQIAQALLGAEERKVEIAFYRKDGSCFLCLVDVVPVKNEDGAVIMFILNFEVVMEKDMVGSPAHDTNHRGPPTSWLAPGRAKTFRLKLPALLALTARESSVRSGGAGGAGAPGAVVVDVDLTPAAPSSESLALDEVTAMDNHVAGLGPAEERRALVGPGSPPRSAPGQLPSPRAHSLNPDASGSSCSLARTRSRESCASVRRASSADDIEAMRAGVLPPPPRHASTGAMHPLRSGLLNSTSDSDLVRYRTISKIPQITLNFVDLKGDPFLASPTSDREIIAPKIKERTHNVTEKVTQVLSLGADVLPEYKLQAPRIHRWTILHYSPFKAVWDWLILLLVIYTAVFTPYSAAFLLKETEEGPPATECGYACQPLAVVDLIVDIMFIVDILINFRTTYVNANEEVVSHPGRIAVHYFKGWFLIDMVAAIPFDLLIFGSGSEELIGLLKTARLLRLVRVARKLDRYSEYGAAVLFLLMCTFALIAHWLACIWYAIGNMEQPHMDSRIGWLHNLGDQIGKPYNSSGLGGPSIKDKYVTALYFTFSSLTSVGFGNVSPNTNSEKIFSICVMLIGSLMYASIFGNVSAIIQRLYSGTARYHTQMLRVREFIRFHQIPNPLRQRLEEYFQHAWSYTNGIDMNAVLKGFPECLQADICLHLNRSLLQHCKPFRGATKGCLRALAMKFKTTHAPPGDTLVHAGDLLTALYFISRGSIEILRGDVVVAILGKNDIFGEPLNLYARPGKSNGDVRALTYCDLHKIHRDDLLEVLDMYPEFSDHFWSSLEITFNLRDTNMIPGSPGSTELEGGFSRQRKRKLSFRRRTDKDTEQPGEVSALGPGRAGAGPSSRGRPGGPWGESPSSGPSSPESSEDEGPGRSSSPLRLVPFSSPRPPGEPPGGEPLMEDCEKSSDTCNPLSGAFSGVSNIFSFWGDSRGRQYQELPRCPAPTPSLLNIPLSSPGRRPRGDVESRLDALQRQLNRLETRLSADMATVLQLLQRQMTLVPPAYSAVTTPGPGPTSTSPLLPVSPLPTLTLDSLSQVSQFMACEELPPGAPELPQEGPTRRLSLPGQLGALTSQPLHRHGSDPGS
# Chain of Nuclear receptor subfamily 1 group I member 2 (Homo sapiens) (O75469 whole entry, looked up): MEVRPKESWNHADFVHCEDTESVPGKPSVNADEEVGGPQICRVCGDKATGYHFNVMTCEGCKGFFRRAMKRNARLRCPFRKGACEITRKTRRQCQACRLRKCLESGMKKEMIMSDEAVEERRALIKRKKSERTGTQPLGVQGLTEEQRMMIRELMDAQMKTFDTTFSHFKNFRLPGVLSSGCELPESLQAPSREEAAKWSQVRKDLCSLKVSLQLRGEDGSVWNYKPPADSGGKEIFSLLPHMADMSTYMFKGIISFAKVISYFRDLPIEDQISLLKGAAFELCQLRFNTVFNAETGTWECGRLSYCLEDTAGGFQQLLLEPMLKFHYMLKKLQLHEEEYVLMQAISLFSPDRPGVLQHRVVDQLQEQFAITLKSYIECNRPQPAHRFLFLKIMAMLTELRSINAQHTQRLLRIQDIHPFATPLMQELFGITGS
# Chain of Cytochrome P450 2C9 (Homo sapiens) (P11712 whole entry, looked up): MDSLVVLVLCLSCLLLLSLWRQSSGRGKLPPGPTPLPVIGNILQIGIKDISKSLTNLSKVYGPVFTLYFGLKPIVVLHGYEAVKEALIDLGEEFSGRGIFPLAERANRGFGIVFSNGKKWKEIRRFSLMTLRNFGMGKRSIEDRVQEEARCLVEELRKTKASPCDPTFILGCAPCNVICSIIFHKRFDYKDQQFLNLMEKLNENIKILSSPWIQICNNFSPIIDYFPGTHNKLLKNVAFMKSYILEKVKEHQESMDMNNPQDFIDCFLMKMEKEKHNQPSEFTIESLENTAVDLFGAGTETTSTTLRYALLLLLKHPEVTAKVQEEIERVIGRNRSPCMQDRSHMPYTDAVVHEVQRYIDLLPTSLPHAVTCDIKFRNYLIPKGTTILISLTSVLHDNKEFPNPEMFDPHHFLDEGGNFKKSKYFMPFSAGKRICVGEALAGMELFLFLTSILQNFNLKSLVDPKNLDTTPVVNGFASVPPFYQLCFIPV
SMILES,Potency [1],Potency [2],Potency [3],Potency [4],Potency [5],Potency [6],Potency [7],Potency [8],Potency [9],Potency [10],Potency [11],Potency [12],Potency [13],Potency [14],Potency [15],Potency [16],max activation [17],Potency [18],Potency [19]
O=NN1CCNCC1,inactive,inactive,inactive,inactive,inactive,inactive,inactive,44.3 µM (active),inactive,inactive,–,–,–,–,–,–,–,–,–
CCn1cc[n+](C)c1,inactive and 54.5 µM (active),inactive,inactive,inactive,inactive and 48.6 µM (active),–,–,inactive and 40.3 µM (active) and 79.5 µM (active),inactive and 24.8 µM (active),inactive,inactive,inactive and 507 nM (active) and 34.7 µM (active),inactive and 32 µM (active),35.5 µM (active) and inactive and 39 µM (active),–,–,–,–,–
CC(C)N(C(=O)COc1nnc(C(F)(F)F)s1)c1ccc(F)cc1,inactive,inactive,inactive,inactive,–,inactive,–,1 µM (active),inactive,inactive,inactive,inactive,35.6 µM (active),39.9 µM (active),39.9 µM (active),inactive,–,–,–
CC/C(=N\OC/C=C/Cl)C1=C(O)CC(C2CCOCC2)CC1=O (configuration not stated),inactive,inactive,inactive,inactive,inactive,inactive,inactive,–,inactive,31.7 µM (active),inactive,–,31.7 µM (active),–,inactive,inactive,–,–,–
COCCOCCO,inactive,inactive,inactive,inactive,27.3 µM (active),inactive,inactive,–,inactive,–,–,–,–,–,–,–,–,–,–
Nc1ccc(N=Nc2ccc(-c3ccc(N=Nc4c(S(=O)(=O)O)cc5cc(S(=O)(=O)O)c(N=Nc6ccccc6)c(O)c5c4N)cc3)cc2)c(N)c1,17.6 µM (active),inactive,inactive,19.7 µM (active),–,inactive,inactive,inactive,inactive,–,17.6 µM (active),–,–,–,inactive,inactive,–,–,–
O=C(O)C1(c2ccc3c(c2)OC[C@H](Cc2ccc(-c4ccccc4)cc2)[C@H]3O)CCCC1,–,inactive,inactive,inactive,–,inactive,inactive,–,inactive,inactive,–,inactive,–,inactive,inactive,inactive,–,–,–
ClCc1ccccc1,inactive,inactive,inactive,–,60.8 µM (active),inactive,inactive,–,inactive,inactive,inactive,–,inactive,inactive,–,–,–,–,–
CC(C)(C)c1cc([N+](=O)[O-])cc([N+](=O)[O-])c1O,6.84 µM (active),inactive,inactive,21.6 µM (active),19.3 µM (active),inactive,inactive,56.2 µM (active),inactive,inactive,17.2 µM (active),–,–,56.2 µM (active),inactive,inactive,–,–,–
C#CCOC(C(=O)OCCN(C)C)(c1ccccc1)c1ccccc1,inactive,inactive,inactive,inactive,–,–,–,–,–,–,inactive,–,2.19 µM (active),inactive,–,–,-6.97% (inactive),15.8 µM (active),inactive
II,inactive,inactive,inactive,inactive,inactive,–,inactive,56.4 µM (active),inactive,–,54.5 µM (active),28.3 µM (active),–,71 µM (active),inactive,inactive,–,–,–
Cc1ccc(-c2c(Cl)nc(C#N)n2S(=O)(=O)N(C)C)cc1,43.2 µM (active),inactive,inactive,–,9.68 µM (active),inactive,inactive,79.6 µM (active),inactive,inactive,–,inactive,–,22.4 µM (active),inactive,inactive,–,–,–
Clc1ccc(C2(Cn3cncn3)CC(Br)CO2)c(Cl)c1 (configuration not stated),–,inactive,inactive,–,24.2 µM (active),inactive,–,–,–,0.126 µM (active),–,31.5 µM (active),5 µM (active),31.5 µM (active),–,–,–,–,–
CCOP(=S)(OCC)Oc1cc(Cl)c(Br)cc1Cl,inactive,inactive,inactive,inactive,61.1 µM (active),–,–,–,inactive,2.24 µM (active),inactive,–,2 µM (active),3.56 µM (active),–,–,–,–,–
CCOS(C)(=O)=O,–,inactive,inactive,inactive,inactive,inactive,inactive,inactive,inactive,inactive,inactive,–,inactive,inactive,inactive,inactive,–,–,–

# — PubChem BioAssay (Tox21)
